Experimental data from the supplement of paper PMC6135742.
Counter-ions that a name gives are not always drawn. ± gives the standard deviation of the averaged measurements. In all, about 2,600 compounds were measured (“MBP+ mature oligodendrocyte number relative to DMSO vehicle control”: median about -0.34, highest 2% from about 13 on). Shown is part of a subset that was picked to be rich in the highest values.

The compounds below were run on jimpy (Plp1 jimpy) mouse iPSC-derived oligodendrocyte progenitor cells (assay: MBP+ mature oligodendrocyte number relative to DMSO vehicle control (SDs above negative control mean); higher = more surviving jimpy oligodendrocytes (rescue)). Details: 10 µM; 3 days.
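Further: 10 µM single dose with 3-day oligodendrocyte differentiation.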

| SMILES | MBP+ mature oligodendrocyte number |
| --- | --- |
| CO[C@H]1C(=O)[C@]2(C)[C@@H](OC)C[C@H]3OC[C@@]3(OC(C)=O)[C@H]2[C@H](OC(=O)c2ccccc2)[C@]2(O)C[C@H](OC(=O)[C@H](O)[C@@H](NC(=O)OC(C)(C)C)c3ccccc3)C(C)=C1C2(C)C [Cabazitaxel] | -3.71 |
| C=CCN1CCc2c(cc(O)c(O)c2Br)[C@@H](c2ccccc2)C1 [R(+)-6-Bromo-APB hydrobromide] | -2.95 |
| Cc1ccc(C(=O)NCCCCCC(=O)Nc2ccccc2N)cc1 | -5.76 |
| NC(N)=NCc1cccc(I)c1 [m-Iodobenzylguanidine hemisulfate] | 16.6 |
| CCN(CC)CCn1c(=O)c(Cc2ccc(OC)cc2)nc2ccccc21 [Caroverine hydrochloride] | -0.211 |
| Cc1ccc(S(=O)(=O)OCC(=O)Nc2ccc(C(=O)O)c(O)c2)cc1 | 2.29 |
| CC[n+]1c(/C=C/C=C2/N(C)c3ccccc3C2(C)C)sc2ccccc21 | < -4.47 |
| Cc1cc(C(=O)NOCCO)c(Nc2ccc(I)cc2F)n(C)c1=O | -0.892 |
| NCCNS(=O)(=O)c1cccc2c(Cl)cccc12 [A3 hydrochloride] | -2.82 |
| Cc1nnc(C(=O)NC(C)(C)c2nc(C(=O)NCc3ccc(F)cc3)c(O)c(=O)n2C)o1 [Raltegravir (MK-0518)] | 55.9 |
| Cn1c(N2CCCCS2(=O)=O)nc(C(=O)NCc2ccc(F)cc2)c(O)c1=O | < -6.7 |
| O=C(Nc1cccc(C(F)(F)F)c1)Nc1cc(S(=O)(=O)NC2CC2)ccc1-c1ccsc1 | 18.2 |
| O=C(O)c1ccccc1Nc1cccc(C(F)(F)F)c1 [Flufenamic acid] | 1.25 |
| COc1cc(OC)cc(-c2cc3cnc(N)nc3nc2NC(=O)NC(C)(C)C)c1 | -2.43 |
| CC[C@H](NC(=O)c1c(C)c(-c2ccccc2)nc2ccccc12)c1ccccc1 | -1.61 |
| O=C1NC(=O)/C(=C\c2ccc3nccnc3c2)S1 | -0.833 |
| Clc1ccccc1C(c1ccccc1)(c1ccccc1)n1ccnc1 [Clotrimazole] | 15.7 ± 1.2 |
| FC(F)(F)c1ccccc1-n1ccnc1 [1-[2-(Trifluoromethyl)phenyl]imidazole] | -0.176 |
| O=C(NCCO)c1cccc(-c2cc(Nc3ccc(OC(F)(F)F)cc3)ncn2)c1 | -0.394 |
| CC(=O)[C@H]1CC[C@H]2[C@@H]3CC=C4C[C@@H](OS(=O)(=O)O)CC[C@]4(C)[C@H]3CC[C@]12C [Pregnenolone sulfate sodium] | 0.467 |
| O=C1NC(=O)C(=Cc2ccc(-c3ccc(F)cc3)o2)S1 (stereo in doubt) | 0.66 |

| SMILES | MBP+ mature oligodendrocyte number |
| --- | --- |
| Clc1ccc(C(c2ccc(Cl)cc2)[n+]2ccn(CC(OCc3ccc(Cl)cc3Cl)c3ccc(Cl)cc3Cl)c2)cc1 (stereo unspecified) [Calmidazolium chloride] | < -3.34 |
| CC(C)OC(=O)C(C(=O)OC(C)C)=C1SC=CS1 [Malotilate] | 19 |
| CCN(C(=O)c1c(O)c2c(Cl)cccc2n(C)c1=O)c1ccccc1 [Laquinimod] | 1.45 |
| O=C(O)[C@H](CC(=O)N1C[C@H]2CCCC[C@H]2C1)Cc1ccccc1 [Mitiglinide calcium] | -1.54 |
| COc1ccccc1N1CCN(CCN(C(=O)c2ccc(F)cc2)c2ccccn2)CC1 [p-MPPF dihydrochloride] | 6.54 |
| CNCc1ccc(C)c(NC(=O)c2ccc(Nc3nc(-c4ccccc4)c4ccccc4n3)cc2)c1 | < -6.35 |
| Cc1ccc(NC(=O)c2cccc(N(C)C)c2)cc1NC(=O)c1ccc(O)cc1 | 14.6 |
| Cc1ccc(C(=O)Nc2ccc(S(=O)(=O)O)c3cc(S(=O)(=O)O)cc(S(=O)(=O)O)c23)cc1NC(=O)c1cccc(NC(=O)Nc2cccc(C(=O)Nc3cc(C(=O)Nc4ccc(S(=O)(=O)O)c5cc(S(=O)(=O)O)cc(S(=O)(=O)O)c45)ccc3C)c2)c1 [Suramin sodium salt] | -1.35 |
| C[C@]12CC[C@@H]3c4ccc(O)cc4CC[C@H]3[C@@H]1CC[C@@H]2O [Estradiol] | 5.47 |
| C[C@]12CC[C@@H]3c4ccc(O)cc4CC[C@H]3[C@@H]1C[C@@H](O)[C@@H]2O [Estriol] | -0.78 |
| C[C@]12CC[C@@H]3c4ccc(O)cc4CC[C@H]3[C@@H]1CC[C@@H]2O [beta-Estradiol] | 3.17 |
| C[C@]12CC[C@@H]3c4ccc(O)cc4CC[C@H]3[C@@H]1CCC2=O [Estrone] | 21.6 ± 26 |
| Nc1nc2ccc(Cl)cc2n2c(-c3ccccc3)nnc12 | 0.304 |
| Oc1c2ccccc2c2c3c(cccc13)N=N2 | -2.59 ± 1.1 |
| CCCCCCCCCCCCCCCC(=O)OC[C@H](O)[C@H]1OC(=O)C(O)=C1O [L-Ascorbyl 6-palmitate] | -1.84 |
| N[C@@H](Cc1cc(I)c(Oc2cc(I)c(O)c(I)c2)c(I)c1)C(=O)O [L-Thyroxine] | -1.06 |
| N#Cc1ccc(C(c2ccc(C#N)cc2)n2cncn2)cc1 [Letrozole] | 3.69 |
| c1ccc(-c2ccc(C(c3ccccc3)n3ccnc3)cc2)cc1 (stereo unspecified) [Bifonazole] | 52.3 |
| CC(N)(Cc1ccc(O)cc1)C(=O)O (racemic) [DL-alpha-Methyl-p-tyrosine] | 1.37 |
| O=C(/C=C/c1ccc(O)cc1)CC(=O)/C=C/c1ccc(O)cc1 [Bisdemethoxycurcumin] | 0.659 |
